UCHL1 inh = inhibitors of human UCHL1 deubiquitinase; hit rate 0.2% among 47,000; purified UCHL1, Ub-rhodamine cleavage fluorescence; inhibition, % at 20 µM; Ubiquitin carboxyl-terminal hydrolase isozyme L1 (Homo sapiens), P09936
USP10 inh = inhibitors of human USP10 deubiquitinase; purified USP10, Ub-rhodamine fluorescence, 60 min; Ubiquitin carboxyl-terminal hydrolase 10 (Homo sapiens), Q14694; inhibition, % at 20 µM; hit rate 1.1% among 47,000
USP7 block = inhibitors of human USP7 deubiquitinase; Ubiquitin carboxyl-terminal hydrolase 7 (Homo sapiens), Q93009; purified USP7, Ub-rhodamine cleavage fluorescence; inhibition, % at 20 µM; hit rate 0.3% among 47,000
USP8 inh = inhibitors of human USP8 deubiquitinase; Ubiquitin carboxyl-terminal hydrolase 8 (Homo sapiens), P40818; purified USP8, Ub-rhodamine cleavage fluorescence, 30 min; inhibition, % at 20 µM; hit rate 4.2% among 47,000; AID 1645853, 2021
Numbers without * were called inactive; / = no result shown. This is a sample that favours compounds with a hit; in the whole collection about 4.6% have one here. No stated cut-off is given here; in the data, active means inhibition above about 30%; inactive means the rest.

SMILES | UCHL1 inh | USP10 inh | USP7 block | USP8 inh
Cc1ccccc1NC(=O)c1nc(-c2cn(Cc3ccc(F)cc3)nn2)no1 | 9 | 35* | 0 | 95*
COc1cccc(-c2cccc(C3CCCN(C(=O)c4ccn[nH]4)C3)n2)c1 (configuration not stated) | 3 | 3 | -6 | 18
CCC(C)(C)NS(=O)(=O)c1ccc2c(c1)CC(C)N2C(C)=O (configuration not stated) | 2 | -1 | -1 | 3
Cc1nc(-c2ccc(-c3noc(-c4ccncc4)n3)cc2)cs1 | -2 | 4 | -1 | -5
c1ccc2c(c1)CCN(Cc1nc(-c3ccc(N4CCOCC4)nc3)no1)C2 | 3 | -6 | 0 | 36*
COc1ccc(OC)c(NC(=O)c2cc3c(OC)cccc3[nH]2)c1 | 4 | -7 | -10 | -8
Cc1ccc(CNC(=O)Cn2cc(S(=O)(=O)Cc3ccccc3)c3ccccc32)cc1 | 0 | 2 | 1 | 38*
COc1ccc(S(=O)(=O)Nc2ccc(Cc3ccncc3)cc2)c2ccccc12 | 2 | 4 | 8 | 43*
O=C(CCn1c(=O)c2sccc2n(CC(=O)OCc2ccccc2)c1=O)NCc1ccc2c(c1)OCO2 | 5 | 36* | 16 | 61*
O=C(Nc1cc(F)c2nc(N3CCOCC3)ccc2c1)c1ccc(Br)o1 | 4 | -8 | -9 | 86*
CC1Cc2ccccc2N1S(=O)(=O)c1cccc(C(=O)NCc2ccc3c(c2)OCO3)c1 (configuration not stated) | 3 | 10 | 8 | 39*
Cc1cc(C)cc(NC(=O)c2c(O)c3ccccc3[nH]c2=O)c1 | 4 | 9 | 9 | 42*
CCN(CC)c1nc(F)c2c(c1F)S(=O)(=O)CCN2Cc1ccccc1 | 9 | -9 | -1 | 95*
O=C(NC1CCCCC1)C(c1ccccc1)N(C(=O)c1cccs1)c1ccc2c(c1)OCO2 (configuration not stated) | -1 | 3 | 0 | 12
CCOc1ccc(C(=O)Oc2ccc(-n3cnnn3)cc2)cc1 | -4 | 18 | 4 | 33*
CSc1ncccc1C(=O)NC1(O)C(=O)c2ccccc2C1=O | 34* | 41* | -90 | 83*
COc1cc(OC)cc(-c2nc(-c3cn(-c4cccc(F)c4)nn3)no2)c1 | 5 | 5 | 8 | 62*
Cc1ccc(-c2c3c4n(c(-c5ccc(Cl)c(Cl)c5)cn4c2C(=O)NC2CCCCC2)CCCC3)cc1 | -11 | -4 | -15 | 44*
Cc1ccc(Nc2nc(O)c(CC(=O)Nc3ccc(C)cc3C)s2)cc1 | 0 | 38* | 16 | 46*
COc1ccc(-c2cn3c(-c4ccccc4)c(-c4ccccc4)nc3n2-c2ccccc2)cc1 | 1 | 4 | 2 | 80*
O=C(Nc1ccccc1-c1nc2ccccc2[nH]1)c1ccc(Br)cc1 | -3 | 4 | 2 | 11
COc1cccc(CC(=O)Nc2ccc3nc(C)sc3c2)c1 | -3 | -2 | 0 | -16
CCOc1ccc(C(=O)c2c(-c3cccc(OC)c3)cc3ccccn23)cc1 | 6 | 3 | 12 | 19
CC1=C(c2ccc(F)cc2)S(=O)(=O)N=C1Nc1ccc(Cl)cc1 | 1 | 4 | 7 | 0
C[C@H](N=C1NS(=O)(=O)c2ccccc21)C(=O)NCc1ccccc1CN1CCCC1 | 0 | -2 | 3 | -1
SMILES | UCHL1 inh | USP10 inh | USP7 block | USP8 inh
Cc1ccc(N=Cc2sc(O)c3ccccc23)c(C)c1 | -166 | -10 | -144 | -292
c1coc(CNc2nc3ccccc3n3nnnc23)c1 | -154 | -3 | -140 | -331
Cc1ccc2nc(Cl)c3cc(C(=O)N(C)c4ccccc4F)sc3c2c1 | 3 | 2 | 7 | 21
Cc1cccc(-c2nnn3c2nc(NCC2CCCO2)c2ccccc23)c1 (configuration not stated) | 2 | 26 | 10 | 67*
O=CNC(=C\c1ccc(O)c(O)c1)/C(=C/c1ccc(O)c(O)c1)NC=O | -56 | -6 | -105 | -263
COc1ccc2c(CCN=C(NC(C)=O)Nc3nc(C)cc(C)n3)c[nH]c2c1 | 2 | -1 | 34* | -1
O=C(Cc1ccc(Cl)c(Cl)c1)OCC(=O)N1CCCc2ccccc21 | 7 | 8 | -5 | 10
Cc1ccccc1NC(=O)Nc1cccc(-c2nnc(-c3ccccc3)o2)c1 | 1 | 25 | 8 | 51*
Cc1ccc(C2c3c(-c4ccccc4O)n[nH]c3C(=O)N2Cc2ccco2)cc1 (configuration not stated) | 11 | 29 | 16 | 58*
Cc1ccc(CNC(=O)CCc2c(C)nc3c(c(C)nn3-c3ccc(C)cc3)c2C)cc1 | 6 | 1 | 5 | 34*
COc1cccc(CN2CC(O)=C(c3nc4ccccc4s3)C2=N)c1 | -3 | -11 | 0 | 15
Cc1cccc(-c2noc(-c3nn(-c4cccc(C)c4)ccc3=O)n2)c1 | 8 | 5 | -14 | 5
Cc1cc(C(=O)COC(=O)c2ccc[nH]c2=O)c(C)n1-c1ccc2c(c1)OCO2 | 0 | 3 | -13 | 30*
O=C(OCCCN1C(=O)c2cccc3c(N4CCCCC4)ccc(c23)C1=O)c1ccccn1 | -154 | -4 | -136 | -259
COc1ccc(-c2csc3ncnc(NCCCN4CCOCC4)c23)cc1 | 0 | -2 | 0 | -10
CCc1ccccc1NC(=O)CN1C(=O)C2CCCC2=Nc2ccccc21 (configuration not stated) | 0 | 34* | 11 | 34*
O=S(=O)(c1ccc(C2CCCCC2)cc1)N1CCN(c2nnnn2-c2ccccc2)CC1 | -3 | 0 | 2 | -8
COc1ccc(-c2noc(C3CCCN3C(=O)Nc3ccc(C)cc3C)n2)cc1 (configuration not stated) | 2 | 3 | 2 | 15
O=C(CCc1ccc(S(=O)(=O)N2CCOCC2)cc1)NC(c1ccccc1)c1ccccc1 | 0 | 0 | 1 | -36
Cc1c(C(=O)N(C)c2nc3c(s2)CCc2occc2-3)oc2ccccc12 | 6 | 9 | 4 | 48*
O=C(Cn1c(COc2ccccc2)nc2ccccc21)Nc1cc(Cl)cc(Cl)c1 | 8 | 16 | 21 | 73*
CCCCCn1c(SCC(=O)CC(=O)OCC)nc2cc(C(=O)NCc3ccco3)ccc2c1=O | -6 | 7 | -4 | 63*
O=C(c1ccnn1-c1ccc2ccc(-c3ccncc3)cn12)N1CCOCC1 | -14 | -4 | -2 | -93
CCOc1ccc2c(c1)c(=O)c(C(=O)c1ccc(C)cc1)cn2CC(=O)Nc1ccc(OC)c(OC)c1 | 15 | 48* | 26 | 87*
CC(=O)c1cc(-c2ccc(F)cc2)n(CC(=O)Nc2cccc(C)c2C)c1C | 1 | 35* | 11 | 41*
O=C(Cn1c(COc2ccccc2)nc2ccccc21)Nc1cc(Cl)ccc1Cl | 3 | 26 | 12 | 55*

Source: PubChem BioAssay (Buhrlage Lab, Dana-Farber Cancer Institute and Novartis Institutes for BioMedical Research (Cambridge, Mass))
